Assay results as given in the supplement of paper PMC3545927.
The list shows a part of the results. The hit rate among all sequences tested is not known here.

Target: furin, P09958
Experiment: furin cleavage Z-score vs untreated control; higher = more cleavage, active = 3.5 or more, inactive = 1 or less, 8 variable residues between constant flanks
Outline: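 Furin-free reactions served as the baseline for the cleavage Z-score, which is the log read count lowess-adjusted and scaled by median absolute deviation. Counts came from released DNA, adapter-tagged by PCR and sequenced. Purified furin had cut 8-mer peptides fused to a cDNA oligonucleotide on magnetic beads during 7.5, 15 or 30 min at 1:10 enzyme:substrate.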
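Also: purified furin at 1:10 enzyme:substrate in 50 mM HEPES pH 7.5.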

Chain of furin, P09958 (P09958 whole entry): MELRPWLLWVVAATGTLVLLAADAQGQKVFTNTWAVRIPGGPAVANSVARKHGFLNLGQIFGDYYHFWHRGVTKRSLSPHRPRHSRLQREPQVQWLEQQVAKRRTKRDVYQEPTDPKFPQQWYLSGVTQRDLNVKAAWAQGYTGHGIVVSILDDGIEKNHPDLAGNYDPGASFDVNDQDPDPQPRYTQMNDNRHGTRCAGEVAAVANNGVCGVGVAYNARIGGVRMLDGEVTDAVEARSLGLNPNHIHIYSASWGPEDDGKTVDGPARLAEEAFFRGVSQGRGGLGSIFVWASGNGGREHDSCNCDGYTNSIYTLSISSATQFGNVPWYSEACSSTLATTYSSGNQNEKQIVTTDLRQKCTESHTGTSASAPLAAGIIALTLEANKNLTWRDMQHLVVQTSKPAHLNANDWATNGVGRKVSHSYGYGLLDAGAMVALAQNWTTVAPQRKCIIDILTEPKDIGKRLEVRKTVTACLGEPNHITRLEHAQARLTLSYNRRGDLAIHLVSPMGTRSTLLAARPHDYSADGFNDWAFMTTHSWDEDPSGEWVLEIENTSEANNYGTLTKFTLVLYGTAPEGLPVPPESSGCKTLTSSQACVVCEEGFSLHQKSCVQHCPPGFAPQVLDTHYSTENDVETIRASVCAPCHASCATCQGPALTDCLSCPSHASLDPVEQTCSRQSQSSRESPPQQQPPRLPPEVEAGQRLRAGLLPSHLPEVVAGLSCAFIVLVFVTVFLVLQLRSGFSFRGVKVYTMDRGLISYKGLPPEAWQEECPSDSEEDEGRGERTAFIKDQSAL

Sequence | furin cleavage Z-score (7.5 min) | furin cleavage Z-score (15 min) | furin cleavage Z-score (30 min)
CASGPCSAHLAGNASASA [HC2496] | -0.802 (inactive) | 0.24 (inactive) | 0.168 (inactive)
CAADAVDGAGAGNASASA [CS10] | 0.632 (inactive) | -1.19 (inactive) | 1.15
CALNNTRPPLAGNASASA [HC430] | 2.07 | 0.471 (inactive) | 1.95
CACGSSDLYLAGNASASA [HC723] | -2.29 (inactive) | -1.54 (inactive) | -0.552 (inactive)
CATTPCSVSWAGNASASA [HC1890] | -0.725 (inactive) | -1.82 (inactive) | -0.963 (inactive)
CAQVGDFHYVAGNASASA [HC1208] | -1.01 (inactive) | 0.348 (inactive) | -0.0115 (inactive)
CARVERFKRDAGNASASA [FS-1567] | 12.4 (active) | 11.1 (active) | 8.4 (active)
CAKQHRLKRYAGNASASA [FS-1349] | 11.1 (active) | 11.6 (active) | 10 (active)
CAGPIRLKRDAGNASASA [FS-593] | 15 (active) | 15.3 (active) | 10.9 (active)
CALPGNPAIAAGNASASA [HC1051] | 0.0659 (inactive) | -0.342 (inactive) | -0.64 (inactive)
CACGPVYCFTAGNASASA [HC412] | 0.624 (inactive) | 0.0869 (inactive) | -0.506 (inactive)
CAHPLRKRRKAGNASASA [FS-131] | 8.81 (active) | 9.6 (active) | 7.46 (active)
CARKRRKRKKAGNASASA [FS-858] | 0.153 (inactive) | 0.772 (inactive) | 1.09
CAPPLVETWKAGNASASA [HC1308] | 2.31 | 0.789 (inactive) | -0.408 (inactive)
CAVKSRKRRKAGNASASA [FS-149] | 11 (active) | 11.7 (active) | 8.76 (active)
CASTPCSAHIAGNASASA [HC2564] | -0.152 (inactive) | -1.03 (inactive) | -0.677 (inactive)
CALWWLQYFLAGNASASA [HC582] | -0.496 (inactive) | -0.768 (inactive) | -1.19 (inactive)
CAEVVDSTWVAGNASASA [HC132] | -0.25 (inactive) | 1.14 | -1.05 (inactive)
CATTPDSGSWAGNASASA [HC52] | -0.899 (inactive) | -0.656 (inactive) | -0.757 (inactive)
CAVLEESKRLAGNASASA [FS-1429] | -0.217 (inactive) | -1.55 (inactive) | -0.503 (inactive)
CASTPCSARLAGNASASA [HC2553] | 0.576 (inactive) | 0.581 (inactive) | -0.498 (inactive)
CASTPCSKHLAGNASASA [HC2534] | 1 | -1.62 (inactive) | 0.302 (inactive)

Sequence | furin cleavage Z-score (7.5 min) | furin cleavage Z-score (15 min) | furin cleavage Z-score (30 min)
CATTYRSKRLAGNASASA [FS-886] | 8.78 (active) | 10.5 (active) | 9.12 (active)
CASTPRSKRLAGNASASA [FS-1091] | 3.77 (active) | 6.77 (active) | 5.46 (active)
CAHTWREKRLAGNASASA [FS-31] | 1.05 | 0.418 (inactive) | 0.0913 (inactive)
CAEVQTSTWVAGNASASA [HC2202] | 0.816 (inactive) | 1.29 | 1.14
CARRRRPRREAGNASASA [FS-1404] | 7.83 (active) | 8.28 (active) | 6.14 (active)
CARRRRPERVAGNASASA [FS-3064] | 0.335 (inactive) | 0.809 (inactive) | 1.19
CARRPRFKDIAGNASASA [FS-3058] | 0.143 (inactive) | -0.201 (inactive) | 0.618 (inactive)
CADPLRPRREAGNASASA [FS-122] | 5.53 (active) | 5.14 (active) | 4.87 (active)
CARRRRPERGAGNASASA [FS-495] | 1.03 | 0.676 (inactive) | 1.87
CARRPRPRREAGNASASA [FS-1480] | 8.98 (active) | 9.92 (active) | 8.21 (active)
CADPLVAEEDAGNASASA [HC1289] | -0.0204 (inactive) | -0.956 (inactive) | -0.261 (inactive)
CALVAFKIMSAGNASASA [HC1092] | -0.725 (inactive) | -0.454 (inactive) | -0.368 (inactive)
CAKHSRRRRSAGNASASA [FS-174] | 10.9 (active) | 10.7 (active) | 6.68 (active)
CASSSRRSRSAGNASASA [FS-1615] | 7.43 (active) | 8.67 (active) | 6.73 (active)
CASSSRRRRSAGNASASA [FS-1286] | 9.8 (active) | 8.59 (active) | 7.58 (active)
CAAPSRRSRSAGNASASA [FS-216] | 9.21 (active) | 8.84 (active) | 7.91 (active)
CASSREKRRSAGNASASA [FS-1285] | 0.453 (inactive) | 0.575 (inactive) | 2.39
CAMEECSRHLAGNASASA [HC1733] | 0.727 (inactive) | 0.671 (inactive) | 1.88
CAALTGTYVYAGNASASA [HC632] | 1.19 | -0.31 (inactive) | -0.691 (inactive)
CAKPDYEPPVAGNASASA [HC1312] | 0.808 (inactive) | -0.123 (inactive) | 0.46 (inactive)
CAEVPCHYPSAGNASASA [HC2369] | 0.223 (inactive) | 1.34 | 1.34
